From PubChem BioAssay (EPA / NIEHS)
Results filed as inconclusive are left out. Some compounds were tested as several samples or in several runs, with calls that do not always agree. Activity calls are given as the source filed them. How the source made its calls: active means hit-call score of the fitted dose curve at least 0.9, where 1 is the maximum; inconclusive means response in the unintended direction; inactive means score below 0.9.

Experiments:
[1] = biological target: human Phosphodiesterase 10 (PDE10), PDE10A (gene 10846) (UniProt Q9Y233); assay: NVS_ENZ_hPDE10: NovaScreen (NVS) Enzymatic Assay for human Phosphodiesterase 10 (PDE10) (AID 2283195)
Summary of the method: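 Fluorescence/mobility-shift readout of PDE10A enzyme activity, taken 1 h post-dosing. Primary screen in duplicate at 25 uM; actives (e.g. ≥30% inhibition) retested as singleton concentration-response, top concentration 50 uM.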

[2] = biological target: human Matrix Metalloproteinase-7 (MMP7), MMP7 (gene 4316) (UniProt P09237); assay: NVS_ENZ_hMMP7: NovaScreen (NVS) Enzymatic Assay for human Matrix Metalloproteinase-7 (MMP7) (AID 2283183)
Chain of human Matrix Metalloproteinase-7 (MMP7), MMP7 (gene 4316) (P09237 whole entry, looked up): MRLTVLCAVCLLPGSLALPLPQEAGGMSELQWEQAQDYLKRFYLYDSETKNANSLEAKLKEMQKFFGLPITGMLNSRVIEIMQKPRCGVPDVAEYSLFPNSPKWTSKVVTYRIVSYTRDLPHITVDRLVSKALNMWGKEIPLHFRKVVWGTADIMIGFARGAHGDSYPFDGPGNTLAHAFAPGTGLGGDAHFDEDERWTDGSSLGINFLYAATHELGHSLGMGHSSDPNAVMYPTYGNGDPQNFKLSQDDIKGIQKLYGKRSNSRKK
Summary of the method: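 Cell-free fluorescence enzymatic assay read 1 h after compound addition, activity loss analyzed against DMSO. Primary duplicate testing at 25 uM; compounds meeting threshold rerun in singleton concentration-response up to 50 uM.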

[3] = biological target: human Matrix Metalloproteinase-3 (MMP3), MMP3 (gene 4314) (UniProt P08254); assay: NVS_ENZ_hMMP3: NovaScreen (NVS) Enzymatic Assay for human Matrix Metalloproteinase-3 (MMP3) (AID 2283185)
Chain of human Matrix Metalloproteinase-3 (MMP3), MMP3 (gene 4314) (P08254 whole entry, looked up): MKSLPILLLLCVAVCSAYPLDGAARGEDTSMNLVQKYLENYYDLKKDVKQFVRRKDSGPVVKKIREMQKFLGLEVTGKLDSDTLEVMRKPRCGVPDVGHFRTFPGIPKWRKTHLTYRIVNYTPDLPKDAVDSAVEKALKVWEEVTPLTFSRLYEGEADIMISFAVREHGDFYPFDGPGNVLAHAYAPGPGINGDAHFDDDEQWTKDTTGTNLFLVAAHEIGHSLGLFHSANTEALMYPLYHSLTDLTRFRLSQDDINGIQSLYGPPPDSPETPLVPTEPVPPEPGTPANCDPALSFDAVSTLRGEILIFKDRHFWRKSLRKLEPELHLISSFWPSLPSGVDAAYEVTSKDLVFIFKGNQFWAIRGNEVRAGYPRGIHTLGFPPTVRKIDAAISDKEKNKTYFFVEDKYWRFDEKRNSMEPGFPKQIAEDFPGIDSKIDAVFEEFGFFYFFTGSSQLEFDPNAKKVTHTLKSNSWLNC
Summary of the method: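 Cell-free recombinant human MMP3 activity, fluorescence intensity read 1 h after dosing. Primary screen duplicate at 25 uM, actives retested in concentration series; loss of signal vs DMSO baseline.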

[4] = biological target: human c-Jun N-terminal Kinases (JNK2), MAPK9 (gene 5601) (UniProt P45984); assay: NVS_ENZ_hJNK2: NovaScreen (NVS) Enzymatic Assay for human c-Jun N-terminal Kinases (JNK2) (AID 2283171)
Chain of human c-Jun N-terminal Kinases (JNK2), MAPK9 (gene 5601) (P45984 whole entry, looked up): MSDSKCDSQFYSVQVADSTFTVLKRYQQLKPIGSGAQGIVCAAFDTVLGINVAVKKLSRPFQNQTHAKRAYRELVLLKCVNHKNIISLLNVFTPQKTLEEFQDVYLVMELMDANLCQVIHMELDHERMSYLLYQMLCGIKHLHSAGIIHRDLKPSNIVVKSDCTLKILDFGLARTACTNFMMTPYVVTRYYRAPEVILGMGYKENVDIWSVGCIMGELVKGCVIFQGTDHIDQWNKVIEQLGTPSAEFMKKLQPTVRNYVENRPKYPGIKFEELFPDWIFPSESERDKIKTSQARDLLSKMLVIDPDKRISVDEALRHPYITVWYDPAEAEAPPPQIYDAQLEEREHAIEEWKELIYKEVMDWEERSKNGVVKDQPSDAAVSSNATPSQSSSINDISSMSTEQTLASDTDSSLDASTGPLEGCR
Summary of the method: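 Cell-free recombinant human JNK2 activity assay; fluorescent substrate and product separated by electrophoretic mobility shift, read 1 h after dosing. Primary duplicate screen at 25 uM; actives run in concentration-response up to 50 uM, relative to DMSO.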

[5] = biological target: Mitogen-activated protein kinase 3 (Homo sapiens) (UniProt P27361); assay: NVS_ENZ_hMAPK3: NovaScreen (NVS) Enzymatic Assay for human Mitogen-Activated Protein Kinase 3 (MAPK 3) (AID 2283177)
Chain of Mitogen-activated protein kinase 3 (Homo sapiens) (P27361 whole entry, looked up): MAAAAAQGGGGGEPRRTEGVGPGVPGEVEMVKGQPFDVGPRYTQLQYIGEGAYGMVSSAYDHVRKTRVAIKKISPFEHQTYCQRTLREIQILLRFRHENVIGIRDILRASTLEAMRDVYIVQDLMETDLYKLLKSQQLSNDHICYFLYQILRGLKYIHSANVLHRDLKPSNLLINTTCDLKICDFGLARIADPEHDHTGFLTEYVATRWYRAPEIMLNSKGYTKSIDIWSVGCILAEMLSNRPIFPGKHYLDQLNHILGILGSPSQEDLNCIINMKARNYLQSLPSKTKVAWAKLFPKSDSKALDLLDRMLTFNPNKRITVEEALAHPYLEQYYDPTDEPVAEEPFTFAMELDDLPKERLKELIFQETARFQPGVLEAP
Summary of the method: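 Cell-free enzymatic assay with recombinant protein and specific substrate; fluorescence and electrophoretic mobility shift read-out 1 h after dosing. Primary screen duplicate at 25 uM; actives then run in concentration-response up to 50 uM, loss of signal versus DMSO.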

[6] = biological target: human MAP Kinase-Activated Protein Kinase 2 (MAPKAPK2), MAPKAPK2 (gene 9261) (UniProt P49137); assay: NVS_ENZ_hMAPKAPK2: NovaScreen (NVS) Enzymatic Assay for human MAP Kinase-Activated Protein Kinase 2 (MAPKAPK2) (AID 2283178)
Chain of human MAP Kinase-Activated Protein Kinase 2 (MAPKAPK2), MAPKAPK2 (gene 9261) (P49137 whole entry, looked up): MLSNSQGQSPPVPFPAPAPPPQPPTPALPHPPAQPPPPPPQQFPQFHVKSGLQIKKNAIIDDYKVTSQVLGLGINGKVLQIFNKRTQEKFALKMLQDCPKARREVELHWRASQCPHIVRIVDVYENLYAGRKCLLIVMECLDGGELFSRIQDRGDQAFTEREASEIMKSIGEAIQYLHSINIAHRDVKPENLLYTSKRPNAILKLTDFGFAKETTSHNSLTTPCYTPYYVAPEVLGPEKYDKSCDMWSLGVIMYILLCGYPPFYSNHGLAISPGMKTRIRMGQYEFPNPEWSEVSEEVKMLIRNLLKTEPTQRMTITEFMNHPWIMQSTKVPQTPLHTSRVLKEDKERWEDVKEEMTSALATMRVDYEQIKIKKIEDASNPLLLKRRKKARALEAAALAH
Summary of the method: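 Cell-free recombinant human MAPKAPK2 activity measured by fluorescence with electrophoretic mobility shift separation of substrate and product, 1 hr after dosing. Loss of signal versus DMSO; primary screen at 25 uM, concentration-response up to 50 uM.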

[7] = biological target: human Mitogen- and Stress-activated Protein Kinase-1 (Msk1), RPS6KA5 (gene 9252) (UniProt O75582); assay: NVS_ENZ_hMsk1: NovaScreen (NVS) Enzymatic Assay for human Mitogen- and Stress-activated Protein Kinase-1 (Msk1) (AID 2283187)
Summary of the method: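 Recombinant kinase with fluorescent substrate; product separated by electrophoretic mobility shift, read 1 h after dosing. Screened in duplicate at 25 uM; hits (e.g. ≥30% inhibition) tested in concentration–response up to 50 uM. DMSO baseline.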

[8] = biological target: human Phosphodiesterase 4A1 (PDE4A1), PDE4A (gene 5141) (UniProt P27815); assay: NVS_ENZ_hPDE4A1: NovaScreen (NVS) Enzymatic Assay for human Phosphodiesterase 4A1 (PDE4A1) (AID 2283191)
Chain of human Phosphodiesterase 4A1 (PDE4A1), PDE4A (gene 5141) (P27815 whole entry, looked up): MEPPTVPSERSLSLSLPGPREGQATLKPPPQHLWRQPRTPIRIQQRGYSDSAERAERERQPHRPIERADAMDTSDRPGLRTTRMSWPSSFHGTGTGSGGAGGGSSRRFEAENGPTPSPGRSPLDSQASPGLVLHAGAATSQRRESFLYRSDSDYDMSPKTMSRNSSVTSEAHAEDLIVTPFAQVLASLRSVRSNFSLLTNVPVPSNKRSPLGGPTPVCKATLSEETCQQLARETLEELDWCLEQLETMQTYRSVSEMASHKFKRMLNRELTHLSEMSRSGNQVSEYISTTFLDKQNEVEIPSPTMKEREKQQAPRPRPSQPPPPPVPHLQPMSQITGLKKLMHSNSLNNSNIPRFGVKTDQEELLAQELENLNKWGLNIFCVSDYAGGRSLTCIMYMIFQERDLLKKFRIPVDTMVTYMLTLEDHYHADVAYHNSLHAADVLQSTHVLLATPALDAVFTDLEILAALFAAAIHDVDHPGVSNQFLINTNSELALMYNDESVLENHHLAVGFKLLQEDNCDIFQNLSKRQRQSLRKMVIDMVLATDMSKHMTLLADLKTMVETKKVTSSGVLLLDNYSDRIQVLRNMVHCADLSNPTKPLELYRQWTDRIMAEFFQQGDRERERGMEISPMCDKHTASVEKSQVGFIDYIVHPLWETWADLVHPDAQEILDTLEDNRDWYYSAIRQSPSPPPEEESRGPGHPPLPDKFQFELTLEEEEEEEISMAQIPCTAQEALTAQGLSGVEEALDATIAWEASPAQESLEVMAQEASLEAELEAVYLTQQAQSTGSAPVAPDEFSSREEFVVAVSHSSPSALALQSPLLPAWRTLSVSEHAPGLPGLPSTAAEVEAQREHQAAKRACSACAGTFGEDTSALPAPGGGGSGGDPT
Summary of the method: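 Cell-free recombinant human PDE4A1 with fluorescent substrate; product separated by electrophoretic mobility shift, 1 h. Screened at 25 uM, then up to 50 uM in concentration-response; loss of signal fitted against DMSO.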

[9] = biological target: human Phosphodiesterase 5 (PDE5), PDE5A (gene 8654) (UniProt O76074); assay: NVS_ENZ_hPDE5: NovaScreen (NVS) Enzymatic Assay for human Phosphodiesterase 5 (PDE5) (AID 2283194)
Summary of the method: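 Recombinant human PDE5 with specific substrate, read 1 h after dosing by fluorescence with electrophoretic mobility-shift separation of substrate and product. Initial single-concentration duplicate screen at 25 uM, actives followed in concentration series; loss of activity versus DMSO.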

[10] = biological target: Serine/threonine-protein phosphatase PP1-alpha catalytic subunit (Homo sapiens) (UniProt P62136); assay: NVS_ENZ_hPPP1CA: NovaScreen (NVS) Enzymatic Assay for human Protein Phosphatase 1 Aatalytic subunit Alpha (PPP1CA) (AID 2283200)
Chain of Serine/threonine-protein phosphatase PP1-alpha catalytic subunit (Homo sapiens) (P62136 whole entry, looked up): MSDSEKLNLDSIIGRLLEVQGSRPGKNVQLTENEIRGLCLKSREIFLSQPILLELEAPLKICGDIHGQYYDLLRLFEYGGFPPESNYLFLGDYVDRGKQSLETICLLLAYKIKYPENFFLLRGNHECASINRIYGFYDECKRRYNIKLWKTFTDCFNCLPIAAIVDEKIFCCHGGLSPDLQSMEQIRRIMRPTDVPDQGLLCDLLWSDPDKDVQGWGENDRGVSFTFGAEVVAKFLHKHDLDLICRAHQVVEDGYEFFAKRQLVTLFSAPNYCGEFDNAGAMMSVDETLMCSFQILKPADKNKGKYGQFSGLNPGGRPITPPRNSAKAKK
Summary of the method: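 Recombinant enzyme activity read by fluorescence with electrophoretic mobility shift separating substrate from product, 1.33 h after dosing; loss of signal vs DMSO baseline. Primary screen in duplicate at 25 uM; actives retested in concentration-response up to 50 uM.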

[11] = biological target: human Protein Tyrosine Phosphatase Non-receptor Type 1 (PTPN1), PTPN1 (gene 5770) (UniProt P18031); assay: NVS_ENZ_hPTPN1: NovaScreen (NVS) Enzymatic Assay for human Protein Tyrosine Phosphatase Non-receptor Type 1 (PTPN1) (AID 2283201)
Chain of human Protein Tyrosine Phosphatase Non-receptor Type 1 (PTPN1), PTPN1 (gene 5770) (P18031 whole entry, looked up): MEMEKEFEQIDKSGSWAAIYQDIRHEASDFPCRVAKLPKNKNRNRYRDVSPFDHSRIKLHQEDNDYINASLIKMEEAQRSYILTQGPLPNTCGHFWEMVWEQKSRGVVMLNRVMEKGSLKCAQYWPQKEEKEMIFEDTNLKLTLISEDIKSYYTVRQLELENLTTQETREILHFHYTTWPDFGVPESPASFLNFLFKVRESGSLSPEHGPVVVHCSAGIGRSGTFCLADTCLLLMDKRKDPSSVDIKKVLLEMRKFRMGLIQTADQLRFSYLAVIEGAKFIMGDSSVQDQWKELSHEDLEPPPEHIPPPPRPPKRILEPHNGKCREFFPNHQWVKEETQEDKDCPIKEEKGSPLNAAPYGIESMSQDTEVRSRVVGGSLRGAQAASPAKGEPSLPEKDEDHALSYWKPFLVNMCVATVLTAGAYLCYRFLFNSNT
Summary of the method: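 Cell-free fluorogenic-substrate activity assay on recombinant enzyme, read 1.33 h after dosing by fluorescence and electrophoretic mobility shift; loss of signal vs DMSO baseline. Primary screen in duplicate at 25 uM, hits then run in concentration-response up to 50 uM.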

[12] = biological target: human Matrix Metalloproteinase-2 (MMP2), MMP2 (gene 4313) (UniProt P08253); assay: NVS_ENZ_hMMP2: NovaScreen (NVS) Enzymatic Assay for human Matrix Metalloproteinase-2 (MMP2) (AID 2283184)
Summary of the method: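 Cell-free recombinant MMP2 activity with a fluorescent substrate, read 1 h after dosing. Primary screen in duplicate at 25 uM; actives then run in concentration series; loss of signal fitted versus DMSO.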

[13] = biological target: Collagenase 3 (Homo sapiens) (UniProt P45452); assay: NVS_ENZ_hMMP13: NovaScreen (NVS) Enzymatic Assay for human Matrix Metalloproteinase-13 (MMP13) (AID 2283182)
Summary of the method: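 Recombinant MMP13 cleaving fluorescent substrate, cell-free, measured 1 h after dosing. Primary duplicate screen at 25 uM; actives tested in concentration-response up to 50 uM; loss of signal relative to DMSO.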

[14] = biological target: human Matrix Metalloproteinase-9 (MMP9), MMP9 (gene 4318) (UniProt P14780); assay: NVS_ENZ_hMMP9: NovaScreen (NVS) Enzymatic Assay for human Matrix Metalloproteinase-9 (MMP9) (AID 2283190);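 further: cell-free recombinant MMP9 protease activity read by fluorescent substrate signal; active means inhibition seen as loss of fluorescence signal versus DMSO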
Summary of the method: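 Cell-free recombinant MMP9 enzyme activity measured by fluorescence intensity 1 h after dosing. Primary screen in duplicate at 25 uM, actives followed in concentration series; loss of signal relative to DMSO.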

[15] = biological target: cAMP-dependent protein kinase catalytic subunit alpha (Homo sapiens) (UniProt P17612); assay: NVS_ENZ_hPKA: NovaScreen (NVS) Enzymatic Assay for human Protein Kinase A (PKA) (AID 2283192)
Summary of the method: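 Recombinant human PKA with specific fluorescent substrate, product separated by electrophoretic mobility shift, read 1 h after dosing. Primary screen at 25 uM in duplicate; actives then run in concentration-response up to 50 uM, activity relative to DMSO.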

[16] = biological target: human Phosphoinositide 3-kinase alpha (PI3Ka), PIK3CA (gene 5290) (UniProt P42336); assay: NVS_ENZ_hPI3Ka: NovaScreen (NVS) Enzymatic Assay for human Phosphoinositide 3-kinase alpha (PI3Ka) (AID 2283196)
Chain of human Phosphoinositide 3-kinase alpha (PI3Ka), PIK3CA (gene 5290) (P42336 whole entry, looked up): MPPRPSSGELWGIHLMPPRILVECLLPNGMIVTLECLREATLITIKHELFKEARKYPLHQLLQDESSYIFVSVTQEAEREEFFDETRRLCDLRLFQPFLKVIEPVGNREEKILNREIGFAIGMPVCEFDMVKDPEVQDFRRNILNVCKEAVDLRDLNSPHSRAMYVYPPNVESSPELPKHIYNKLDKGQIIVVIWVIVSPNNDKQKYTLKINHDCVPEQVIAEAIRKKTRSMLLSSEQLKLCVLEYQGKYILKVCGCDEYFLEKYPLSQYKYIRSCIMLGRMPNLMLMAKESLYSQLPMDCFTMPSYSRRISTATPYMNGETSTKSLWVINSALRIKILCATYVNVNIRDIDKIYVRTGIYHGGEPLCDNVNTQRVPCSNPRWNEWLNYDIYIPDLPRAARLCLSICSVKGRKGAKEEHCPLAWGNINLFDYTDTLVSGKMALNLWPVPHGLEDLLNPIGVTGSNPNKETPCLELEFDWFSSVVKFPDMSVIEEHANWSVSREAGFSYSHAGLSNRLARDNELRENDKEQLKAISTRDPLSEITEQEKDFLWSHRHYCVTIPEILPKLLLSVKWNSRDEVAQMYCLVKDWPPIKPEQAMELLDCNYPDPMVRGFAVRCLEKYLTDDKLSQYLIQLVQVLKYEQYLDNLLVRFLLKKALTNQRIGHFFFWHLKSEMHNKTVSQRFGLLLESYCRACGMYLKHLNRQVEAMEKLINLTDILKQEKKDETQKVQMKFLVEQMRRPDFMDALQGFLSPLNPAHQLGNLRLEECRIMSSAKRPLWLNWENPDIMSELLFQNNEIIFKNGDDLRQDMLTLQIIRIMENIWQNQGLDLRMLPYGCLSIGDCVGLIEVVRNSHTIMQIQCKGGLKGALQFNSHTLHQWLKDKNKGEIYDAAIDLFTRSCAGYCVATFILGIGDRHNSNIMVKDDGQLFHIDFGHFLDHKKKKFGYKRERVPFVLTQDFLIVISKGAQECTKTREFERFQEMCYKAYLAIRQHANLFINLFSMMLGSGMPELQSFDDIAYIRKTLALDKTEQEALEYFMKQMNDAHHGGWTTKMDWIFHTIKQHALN
Summary of the method: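 Recombinant human PI3Kα with fluorescent substrate, 1 h, product separated by electrophoretic mobility shift; 25 uM duplicate screen, hits (e.g., 30% inhibition) retested singly up to 50 uM; loss of signal vs DMSO.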

[17] = biological target: human Janus Kinase 2 (Jak2), JAK2 (gene 3717) (UniProt O60674); assay: NVS_ENZ_hJak2: NovaScreen (NVS) Enzymatic Assay for human Janus Kinase 2 (Jak2) (AID 2283169)
Summary of the method: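 Cell-free recombinant human JAK2 enzyme activity assay, fluorescence/electrophoretic mobility shift read 1 h after dosing. Screened in duplicate at 25 uM, then concentration-response up to 50 uM; activity as signal loss relative to DMSO.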

[18] = biological target: human Protein Phosphatase, Mg2+/Mn2+ Dependent 1A (PPM1A), PPM1A (gene 5494) (UniProt P35813); assay: NVS_ENZ_hPPM1A: NovaScreen (NVS) Enzymatic Assay for human Protein Phosphatase, Mg2+/Mn2+ Dependent 1A (PPM1A) (AID 2283198)
Summary of the method: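 Cell-free recombinant PPM1A phosphatase assay with fluorescent substrate, read 1 h after dosing by electrophoretic mobility shift. Chemicals screened in duplicate at 25 uM, then in concentration-response up to 50 uM; loss of activity versus DMSO.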

Measured: AC50

CC(=O)S[C@@H]1CC2=CC(=O)CC[C@]2(C)[C@H]2CC[C@@]3(C)[C@@H](CC[C@@]34CCC(=O)O4)[C@H]12
active: [1] 14.4 µM

CCCCOC(=O)[C@@H](C)Oc1ccc(Oc2ccc(C(F)(F)F)cn2)cc1
inactive: [2] | [3]

CC(C)CCCCCCc1ccc(O)cc1
inactive: [4] | [5] | [6] | [7] | [8] | [9] | [10] | [11]

CCCCCOC(=O)COc1cc(N2C(=O)C3=C(CCCC3)C2=O)c(F)cc1Cl
inactive: [12]

CCC(C)OC(=O)N1CCCCC1CCO (centres undefined)
inactive: [1]

OB(O)O
inactive: [10]

O=C(O)C1(C(=O)Nc2ccc(Cl)cc2Cl)CC1
active: [4] 25 µM | [12] 8.27 µM | [8] 24.2 µM | [9] 13 µM | [1] 34.9 µM | [10] 19.7 µM | [11] 3.82 µM
inactive: [6] | [3] | [7]

S=C([S-])NCCNC(=S)[S-].[Mn+2]
active: [5] 10 µM | [6] 0.468 µM | [13] 6.6 µM | [7] 2.09 µM | [8] 16.7 µM | [15] 25 µM | [1] 25 µM | [11] 0.831 µM
inactive: [2] | [14] | [16]

CCCCC(CC)CN1C(=O)C2C3C=CC(C3)C2C1=O (centres undefined)
inactive: [2] | [7]

CC(C)(c1ccc(O)cc1)c1ccc(O)cc1
inactive: [17] | [4] | [5] | [13] | [2] | [3] | [16] | [18]
active: [16] 25.4 µM

O=C(Nc1ccc([N+](=O)[O-])cc1Cl)c1cc(Cl)ccc1O
inactive: [5] | [6] | [10]
